Test results reported in publication PMC4336329 (PLoS ONE, 2015).
About 14,000 (4.5%) of roughly 310,000 compounds showed an effect of 50% or more. The effect is printed as a negative number. The full list was thinned out, with strong results kept by preference.

Molecular target: human ether-à-go-go-related gene (hERG) potassium channel (human, UniProt Q12809)
Assay: primary screen, population patch clamp on CHO cells stably expressing hERG; higher = less effect of the substance
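Also: peak tail current of the secondary pulse compared with the same well before compound.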

human ether-à-go-go-related gene (hERG) potassium channel, sequence (Q12809 whole entry, looked up): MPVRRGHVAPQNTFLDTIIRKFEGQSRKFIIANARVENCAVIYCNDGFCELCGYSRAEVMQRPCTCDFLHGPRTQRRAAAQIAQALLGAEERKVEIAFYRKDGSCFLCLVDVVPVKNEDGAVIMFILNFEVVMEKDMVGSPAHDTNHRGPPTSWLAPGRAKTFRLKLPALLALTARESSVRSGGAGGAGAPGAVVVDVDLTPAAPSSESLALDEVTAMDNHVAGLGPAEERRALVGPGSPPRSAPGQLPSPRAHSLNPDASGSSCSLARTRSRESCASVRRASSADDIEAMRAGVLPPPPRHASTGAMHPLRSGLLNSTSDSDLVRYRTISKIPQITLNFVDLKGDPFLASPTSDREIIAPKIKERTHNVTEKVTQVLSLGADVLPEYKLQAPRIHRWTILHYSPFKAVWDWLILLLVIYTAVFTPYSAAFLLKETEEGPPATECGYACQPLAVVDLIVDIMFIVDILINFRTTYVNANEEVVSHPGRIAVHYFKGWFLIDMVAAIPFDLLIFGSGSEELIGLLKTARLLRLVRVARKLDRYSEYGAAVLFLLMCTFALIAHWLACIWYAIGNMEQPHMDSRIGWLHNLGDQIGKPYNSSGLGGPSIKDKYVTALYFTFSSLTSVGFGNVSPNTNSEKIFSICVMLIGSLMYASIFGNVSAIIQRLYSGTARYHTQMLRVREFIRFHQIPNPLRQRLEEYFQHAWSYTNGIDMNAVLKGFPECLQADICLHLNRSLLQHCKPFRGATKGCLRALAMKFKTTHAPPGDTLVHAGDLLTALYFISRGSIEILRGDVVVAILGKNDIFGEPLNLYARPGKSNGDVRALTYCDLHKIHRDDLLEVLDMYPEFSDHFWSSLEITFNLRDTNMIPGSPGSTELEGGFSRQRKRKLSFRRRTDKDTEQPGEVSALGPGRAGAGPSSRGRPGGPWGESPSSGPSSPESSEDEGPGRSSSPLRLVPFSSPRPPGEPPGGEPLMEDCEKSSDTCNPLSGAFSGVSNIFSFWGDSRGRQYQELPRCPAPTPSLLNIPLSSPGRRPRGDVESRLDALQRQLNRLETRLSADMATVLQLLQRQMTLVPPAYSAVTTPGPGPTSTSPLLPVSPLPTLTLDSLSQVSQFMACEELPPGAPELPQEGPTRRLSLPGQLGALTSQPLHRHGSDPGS

| SMILES | hERG current change (%, negative = inhibition) at 10uM |
| --- | --- |
| O=C(C(=O)N1CCCc2ccccc21)c1c[nH]c2ccccc12 | 4.5% |
| Cc1ccc(Cn2c(=N)c(C(=O)NCc3ccco3)cc3c(=O)n4ccccc4nc32)cc1 | -79.8% |
| Cc1ccc(CSCCNC(=O)CN(c2cccc([N+](=O)[O-])c2)S(C)(=O)=O)cc1 | -53.2% |
| CC1CC(C)CN(c2ccc(-n3cnnn3)cc2[N+](=O)[O-])C1 (stereo not drawn) | -18.4% |
| Cc1cc([N+](=O)[O-])nn1CC(=O)N(C)C1CCCCC1 | -18.6% |
| CC(=O)c1ccc(N2CCN(CC(=O)Nc3ccccc3C(=O)NC3CC3)CC2)c(F)c1 | -27.9% |
| O=C(Cn1nnc(-c2ccccc2Cl)n1)N1CCN(S(=O)(=O)c2ccc(Cl)cc2)CC1 | -18% |
| CCC1(Cc2ccccc2)NC(=O)c2ccccc2O1 (stereo not drawn) | 2.36% |
| COc1ccc(CCNC(=O)COc2ncnc3ccccc23)cc1OC | 16.3% |
| COc1ccc([C@H]2CC(=O)C=C(c3cc(Cl)ccc3OC)C2)cc1 | 7.4% |
| Cc1cccc(N(Cc2ccccc2)C(=O)c2ccc(F)c(S(=O)(=O)N3CCOCC3)c2)c1 | -50.5% |
| CN(CCc1ccccn1)C(=O)c1ccc(OC2CCN(Cc3ccccn3)CC2)cc1 | 4.04% |
| CC(=O)O[C@@H]1/C=C/[C@](C)(O)C[C@@H](C)C/C=C/[C@H]2[C@H](O)C(C)=C(C)[C@H]3[C@H](Cc4ccccc4)NC(=O)[C@@]123 | -15.4% |
| CCN1CCN(Cc2ccc(OC(F)(F)F)cc2)CC1 | -26.6% |
| O=C(NC1CCS(=O)(=O)C1)c1cccc(S(=O)(=O)N2CCCCCC2)c1 (stereo not drawn) | 1.79% |
| CCN(CCNC(=O)C1CCCN(Cc2nc(-c3ccc(OC)cc3)oc2C)C1)c1ccccc1 (stereo not drawn) | -28.1% |
| COCCN(C(=O)Nc1ccccc1OC)c1nc2ccccc2s1 | 19.9% |
| Cc1ccc(CNC(=O)c2cc(-c3ccccc3)nn2CC2CC(c3cccnc3)=NO2)cc1 (stereo not drawn) | -69.7% |
| C#CCOCCOCCOCCNc1nc(N2CCN(C(=O)[C@H](Cc3ccc(O)cc3)n3cc([C@@H](N)C(C)CC)nn3)CC2)nc(N2CCN(C(=O)[C@H](CCCCN)n3cc([C@@H](N)CC(C)C)nn3)CC2)n1.Cl (stereo partly drawn) | 6.05% |
| CN(CC1CCN(CCc2cccc(C(F)(F)F)c2)CC1)C(=O)c1ccc(F)cc1 | -70.8% |
| Cc1cc(OC(C)C(=O)NCCCn2ccnc2)c2c(C)c(C)c(=O)oc2c1 (stereo not drawn) | -76.7% |
| COc1ccc(C)cc1NC(=O)CN1CCN(S(=O)(=O)c2ccc(Br)cc2)CC1 | -30.5% |
| CC/C(O)=C1\C(=O)CC(c2ccccc2)CC1=NCCC(=O)O (stereo not drawn) | 15.6% |
| OCCN1CCN(c2nc(-c3ccccc3O)nc3ccccc23)CC1 | -25.1% |
